Each structure is given as a SMILES string. Where a name gives a salt, the structure may show the parent alone.

The assay concerns Saccharomyces cerevisiae BY4741 SeMeCo community. The assay can be described thus: z-score of subpopulation abundance vs DMSO median, subpopulation auxotrophic for LM; higher = larger share of this subpopulation than in DMSO controls. Conditions: 10 µM; 24 h; SM minimal medium; subpopulation (auxotrophy): LM. Here is the method: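 Fluorescent four-plasmid SeMeCo (self-establishing metabolically cooperating S. cerevisiae BY4741 community; plasmids pH-mRuby2, pL-mWasabi, pU-eCFP, pM-TagRFP657) was grown 24 h in minimal SM medium with each Selleck FDA-approved drug at 10 µM in 384-well plates. Cells were fixed and imaged by high-content confocal microscopy. For each auxotrophic subpopulation (and the prototroph), a z-score gives the deviation from the DMSO vehicle-control population median.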
In the case of `CCCNC(C)C(=O)Nc1ccccc1C` (stereo not given) [Prilocaine hydrochloride], the “z-score of subpopulation abundance” value came out at 0.83.
The result for `CN(C)CCN1C(=O)c2cccc3cc(N)cc(c23)C1=O` [Amonafide] reads 1.08; that for `CN1[C@@H]2CC[C@H]1C[C@@H](OC(c1ccccc1)c1ccccc1)C2` [Benztropine mesylate], 0.22; that for `CC(=O)[C@H]1CC[C@H]2[C@@H]3CCC4=CC(=O)CC[C@]4(C)[C@H]3CC[C@]12C` [Progesterone], -0.71.
With `CC(=O)O[C@H]1C[C@@H]2CC[C@@H]3[C@H](CC[C@@]4(C)[C@H]3C[C@H]([N+]3(C)CCCCC3)[C@@H]4OC(C)=O)[C@@]2(C)C[C@@H]1N1CCCCC1` [Vecuronium Bromide] the figure was -1.11.
The result for `Cc1ncc([N+](=O)[O-])n1CCOC(=O)c1ccccc1` [Metronidazole Benzoate] reads -0.57; that for `CC1(C)CC[C@]2(C(=O)O)CC[C@]3(C)C(=CC[C@@H]4[C@@]5(C)CC[C@H](O)C(C)(C)[C@@H]5CC[C@]43C)[C@@H]2C1` [Oleanolic Acid], 0.88; that for `CCCCc1oc2ccc(NS(C)(=O)=O)cc2c1C(=O)c1ccc(OCCCN(CCCC)CCCC)cc1` [Dronedarone HCl], 0.28.
Turning to `COc1ccc(CN2CCN(C(c3ccc(F)cc3)c3ccc(F)cc3)CC2)c(OC)c1OC` [Lomerizine 2HCl], the “z-score of subpopulation abundance” value worked out at 0.33.
With `CN[C@@H]1[C@H](O[C@H]2[C@H](O[C@H]3[C@H](O)[C@@H](O)[C@H](N=C(N)N)[C@@H](O)[C@@H]3N=C(N)N)O[C@@H](C)[C@]2(O)C=O)O[C@@H](CO)[C@H](O)[C@H]1O` [Streptomycin sulfate] the figure was -0.12; with `CCCCCCCCc1ccc(CCC(N)(CO)CO)cc1` [Fingolimod], -1.42.
The result for `CC[C@H](c1ccc(O)cc1)[C@@H](CC)c1ccc(O)cc1` [Hexestrol] reads -0.2; that for `COc1ccc([C@@H]2Sc3ccccc3N(CCN(C)C)C(=O)[C@@H]2OC(C)=O)cc1` [Diltiazem HCl], 0.01; that for `NCCNc1ccc(NCCN)c2c1C(=O)c1ccncc1C2=O` [Pixantrone Maleate], -5.3.
On to `CC1=C(C(=O)O)N2C(=O)[C@@H](NC(=O)[C@H](N)c3ccc(O)cc3)[C@H]2SC1` [Cefadroxil hydrate], for which the “z-score of subpopulation abundance” value is -0.09.
The result for `CNCc1cc(-c2ccccc2F)n(S(=O)(=O)c2cccnc2)c1` [Vonoprazan Fumarate (TAK-438)] reads -0.98.
With `O=C(c1ccc(F)cc1)C1CCN(CCn2c(=O)[nH]c3ccccc3c2=O)CC1` [Ketanserin] the figure was 0.46; with `CCCSc1ccc2[nH]c(NC(=O)OC)nc2c1` [Albendazole], 0.33.
The result for `CN1CCCN=C1/C=C/c1cccs1` [Pyrantel Pamoate] reads -0.65.
For `COc1cc(O)c(C(=O)Nc2nc(C(=O)NCCN(C(C)C)C(C)C)cs2)cc1OC` [Acotiamide], the “z-score of subpopulation abundance” value stood at 1.66.
With `CCC(C)(Oc1ccc(C2(c3ccc(OC(C)(CC)C(=O)O)cc3)CCCCC2)cc1)C(=O)O` (stereo not given) [Clinofibrate] the figure was -1.21.
With `OC(Cn1cncn1)(Cn1cncn1)c1ccc(F)cc1F` [Fluconazole] the figure was -0.76; with `CN(C)CCc1c[nH]c2ccc(C[C@H]3COC(=O)N3)cc12` [Zolmitriptan], -0.12; with `CCCCCC(=O)O[C@]1(C(C)=O)CC[C@H]2[C@@H]3CCC4=CC(=O)CC[C@]4(C)[C@H]3CC[C@@]21C` [Hydroxyprogesterone caproate], 1.5.
With `CCCNCC(O)COc1ccccc1C(=O)CCc1ccccc1` (stereo not given) [Propafenone HCl] the figure was 0.27; with `CO/N=C(/C(=O)N[C@@H]1C(=O)N2C(C(=O)OCOC(=O)C(C)(C)C)=C(C)CS[C@H]12)c1csc(N)n1` [Cefetamet pivoxil hydrochloride], 0.52.
For `CC[N+](CC)(CC)CCOc1cccc(OCC[N+](CC)(CC)CC)c1OCC[N+](CC)(CC)CC` [Gallamine Triethiodide], the “z-score of subpopulation abundance” value was -0.42.
Turning to `Clc1ccc2c(N3CCN(CCCN4CCN(c5ccnc6cc(Cl)ccc56)CC4)CC3)ccnc2c1` [Piperaquine phosphate], the “z-score of subpopulation abundance” value stood at 0.85.
With `CC[C@H](C)C(=O)O[C@H]1C[C@@H](C)C=C2C=C[C@H](C)[C@H](CC[C@@H]3C[C@@H](O)CC(=O)O3)[C@H]21` [Lovastatin] the figure was -0.13; with `COC(=O)Nc1nc2cc(Sc3ccccc3)ccc2[nH]1` [Fenbendazole], 0.66.
As to `CCCCCNC(=N)N/N=C/c1c[nH]c2ccc(OC)cc12` [Tegaserod Maleate], the “z-score of subpopulation abundance” value is 1.85.
Turning to `Nc1ccc(S(=O)(=O)NC(=O)c2ccccc2)cc1` [Sulfabenzamide], the “z-score of subpopulation abundance” value is -0.72.
With `CC(=O)[C@@]1(O)CC[C@H]2[C@@H]3C[C@H](C)C4=CC(=O)CC[C@]4(C)[C@H]3CC[C@@]21C` [Medroxyprogesterone] the figure was 0.45; with `Nc1ccc2cc3ccc(N)cc3nc2c1` [Proflavine], -5.35.
With `Oc1ccc(Cl)c2cccnc12` [Cloxiquine] the figure was 8.36; with `O=C(O[C@H]1CN2CCC1CC2)N1CCc2ccccc2[C@@H]1c1ccccc1` [Solifenacin succinate], 0.27.
The result for `O=C(CCCN1CCC(O)(c2ccc(Cl)cc2)CC1)c1ccc(F)cc1` [Haloperidol] reads 0.48; that for `Cc1nc2n(c(=O)c1CCN1CCC(c3noc4cc(F)ccc34)CC1)CCCC2` [Risperidone], 0.47; that for `Cc1c(Nc2ncccc2C(=O)O)cccc1C(F)(F)F` [Flunixin Meglumin], -1.23.
With `CC#C[C@]1(O)CC[C@H]2[C@@H]3CCC4=CC(=O)CCC4=C3[C@@H](c3ccc(N(C)C)cc3)C[C@@]21C` [Mifepristone], the “z-score of subpopulation abundance” value stood at 0.79.

The values above are taken from the supplement of paper PMC8975748.
